# Shown are actives, neighbours in structure and some others; about 1.3% of the full set was active somewhere.
# NCOA3 inh: inhibits human SRC3 coactivator; inhibition, % at 3.6 µM; hit rate 0.17% among 360,000; HEK293 GAL4-SRC3 luciferase reporter, luminescence; Q9Y6Q9;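 active means inhibition above a per-campaign cutoff, the mean of all compounds plus 3 SD, cut at about 60% in these data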;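 further: 0% = DMSO-treated cells and 100% = gossypol-treated cells at 36 µM; higher means less SRC3-driven luciferase light from the GAL4 reporter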
# NR2F2 inh: blocks human COUP-TFII nuclear receptor; HEK293T NGFI-A luciferase reporter, luminescence; hit rate 0.7% among 370,000; P24468; inhibition, % at 8.6 µM;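 active means inhibition above a per-plate cutoff, mean inhibition of test wells between control levels plus 3 SD, cut at about 38% in these data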;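 further: cells cotransfected with COUP-TFII expression vector driving the NGFI-A reporter; 0% = median of COUP-TF2 test wells and 100% = reporter-only cells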
# Target sequence (P24468 whole entry, looked up): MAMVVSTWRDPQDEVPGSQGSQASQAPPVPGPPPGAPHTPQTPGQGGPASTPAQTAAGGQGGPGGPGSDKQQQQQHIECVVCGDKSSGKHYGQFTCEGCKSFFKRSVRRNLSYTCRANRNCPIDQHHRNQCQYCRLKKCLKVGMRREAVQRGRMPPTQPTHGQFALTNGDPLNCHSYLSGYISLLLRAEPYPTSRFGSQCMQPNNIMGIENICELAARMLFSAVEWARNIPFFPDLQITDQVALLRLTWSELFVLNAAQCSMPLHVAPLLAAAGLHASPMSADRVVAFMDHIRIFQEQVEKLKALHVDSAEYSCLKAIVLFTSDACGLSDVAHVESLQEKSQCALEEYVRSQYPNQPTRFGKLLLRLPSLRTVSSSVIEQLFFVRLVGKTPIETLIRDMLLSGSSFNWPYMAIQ
# NCOA1 inh: inhibits human SRC1 coactivator; Q15788; HEK293 GAL4-SRC1 luciferase reporter, luminescence; inhibition, % at 3.6 µM; hit rate 0.12% among 360,000; AID 588354;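 active means inhibition above the campaign mean plus 3 SD, with each screening campaign given its own cutoff, cut at about 60% in these data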;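 further: 0% = DMSO treated cells and 100% = gossypol at 36 µM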
# NR5A2 inv ag: NR5A2 inverse agonism in reporter assay. O00482. HEK293T StAR-luciferase reporter, LRH-1 transfected, 24 h. inhibition, % at 3.6 µM. hit rate 0.13% among 360,000;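 active means inhibition above the mean inhibition of all tested compounds plus 3 SD, cut at about 73% in these data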;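 further: 0% = DMSO wells and 100% = reporter-only cells lacking LRH-1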
# NCOA2 inhibitor: human SRC2 (NCOA2) inhibition; Q15596; HEK293 GAL4-SRC2 luciferase reporter, luminescence; inhibition, % at 9 µM; hit rate 0.17% among 370,000;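 active means inhibition above the mean inhibition of all tested compounds plus 3 SD, set per campaign, cut at about 52% in these data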;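 further: 0% = DMSO treated cells and 100% = cells given Gossypol at 36 µM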
# Gli-Sufu block: blocks Gli-Sufu signaling in a luciferase reporter; Sufu-KO-LIGHT fibroblasts, Gli luciferase reporter luminescence; inhibition, % at 5 µM; hit rate 0.74% among 340,000;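 active means inhibition above about 55%, limit read from the data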;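 further: 0% = DMSO-treated cells and 100% = wells with medium but no cells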
# Gli-Sufu confirm: Gli-SUFU antagonism confirmation, single concentration. hit rate 40% among 2,500. Sufu-KO-LIGHT cells, Gli luciferase reporter, luminescence. inhibition, % at 5 µM. shares compounds with Gli-Sufu block;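 active means mean inhibition at 5 µM reaching about 45%, limit read from the data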;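 further: plate controls were DMSO-treated cells for no effect and wells lacking cells for full effect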
# SufuKO cytotox: counter-screen for Gli-SUFU antagonists: cytotoxicity | shares compounds with Gli-Sufu block | Sufu-KO-LIGHT cells cytotoxicity, ATP luminescence | cytotoxicity, % at 5 µM | hit rate 32% among 2,500 | AID 651994;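 active means mean cytotoxicity at 5 µM above about 25%, limit read from the data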;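 further: cells exposed to compound overnight for roughly 16 to 18 hours; plate controls were DMSO wells with cells for no effect and medium without cells for full effect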
# Wnt3a counter: inhibits Wnt3a reporter, counter-screen for Gli-SUFU antagonists; shares compounds with Gli-Sufu block; Wnt-LIGHT cells, Wnt3a-driven luciferase reporter, luminescence; inhibition, % at 6.25 µM; hit rate 20% among 2,500; AID 651995;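 active means mean inhibition above about 25%, limit read from the data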
# Starred values were filed as active, the others as inactive; x = no result given; ! = not active in a repeat.
SMILES,NCOA3 inh,NR2F2 inh,NCOA1 inh,NR5A2 inv ag,NCOA2 inhibitor,Gli-Sufu block,Gli-Sufu confirm,SufuKO cytotox,Wnt3a counter
CCOC(=O)CN1C(=O)/C(=C/c2ccccc2Br)Oc2ccccc21,5,2,8,9,-6,57*,12,7,-8
N#CCc1ccnc2ccccc12,9,6,18,-2,4,8,x,x,x
Cc1cn2c(-c3cccnc3)nnc2s1,-1,-10,-20,10,-10,2,x,x,x
O=[N+]([O-])c1ccc(N/N=C/c2sc(N3CCOCC3)nc2-c2ccccc2)c(S(=O)(=O)Nc2ccc(Cl)cc2)c1,5,-24,-9,1,-13,90*,90*,3,72*
Cc1c(C(=O)Nc2ccc(-c3nnc4n3CCCCC4)cc2)oc2ccc(Br)cc12,16,11,-7,-50,-10,52,32,13,-97
O=C(CCCN1C(=O)/C(=C/c2cccs2)SC1=S)NNC(=O)c1cccnc1,11,10,5,15,27,-2,x,x,x
O=C(CSc1ccc2nnc(-c3cccnc3)n2n1)NCc1ccco1,-28,4,-10,-11,-11,82*,13,17,-10
COc1ccc(/C=C2\SC(=S)N(CCC(=O)Nc3ccc(C(=O)O)cc3)C2=O)cc1,8,-14,-13,-6,5,32,x,x,x
CN(c1ccc(NC(=O)Cc2cn(C)c3ccccc23)cc1)c1ccccn1,x,-6,x,x,-10,x,x,x,x
CCOC(=O)c1c(NC(=O)COc2ncnc3ccccc23)sc(C(C)=O)c1C,2,19,2,7,-9,55*,38,22,-9
COc1cc2c(cc1OC)C(c1ccc(-c3cc(Cl)ccc3Cl)o1)=NCC2,-8,x,8,8,x,16,x,x,x
O=C(NCc1nc2ccccc2[nH]1)c1ccc(Cl)c(S(=O)(=O)N2CCCC2)c1,-17,-1,-4,-9,-28,11,x,x,x
COc1ccc(C)cc1NC(=O)CCN1CCN(c2ccccc2F)CC1,3,-4,10,15,5,59*,15,11,-1
CC(C)N=C(N)N=C(N)Nc1ccc(Cl)cc1,8,-11,-27,-17,-15,70*,74*,20,34*
CC(C)N(CCCNC(=O)c1nn(C)c2c1CS(=O)(=O)c1ccccc1-2)Cc1ccccc1,-8,1,-1,2,-17,61*,24,18,-9
CC(C)NC(=O)c1ccccc1NC(=O)C1CCCO1 (stereo not drawn),22,-24,-1,-2,5,59*,13,8,-1
CCC(CO)Oc1cc(NCc2ccc(C(C)(C)C)cc2)c2ncn(C(C)C)c2c1 (stereo not drawn),2,-8,2,-20,-40,58*,48*,18,30*
O=C(NCCO)c1cc2ccccc2cc1O,11,-15,-5,6,1,-1,x,x,x
CCOC(=O)N1CCN(C(=O)c2ccc(CSc3ccc(Cl)cc3)cc2)CC1,9,-5,7,-1,-12,58*,48*,17,0
O=C(N[C@@H](Cc1ccccc1)C(=O)N1CCC2CCN(S(=O)(=O)c3ccccc3)CC21)[C@@H]1CCCN1 (stereo partly drawn),x,-13,x,x,-9,x,x,x,x
O=C(CCN1C(=O)/C(=C/c2ccccc2Cl)SC1=S)Nc1ccccc1C(=O)O,4,-7,-22,4,8,7,x,x,x
C[C@@H]1CN([C@@H](C)CO)C(=O)CCCn2cc(nn2)CO[C@H]1CN(C)C(=O)Nc1cccc(F)c1,x,-1,x,x,1,x,x,x,x
CCOC(=O)N1CCN(C(=O)C2CCN(S(=O)(=O)N3CCC4(CC3)OCCO4)CC2)CC1,24,2,-9,5,8,-16,x,x,x
CC(C)C[C@H]1CN=C(N(C)C)N1CC1CCCC1,7,4,-7,11,-18,47,x,x,x
O=C(O)c1ccc(N/N=C/c2ccc(C(F)(F)F)cc2)cc1,31,23,-12,-28,14,-117,x,x,x
SMILES,NCOA3 inh,NR2F2 inh,NCOA1 inh,NR5A2 inv ag,NCOA2 inhibitor,Gli-Sufu block,Gli-Sufu confirm,SufuKO cytotox,Wnt3a counter
O=C(NC1CCCCN(Cc2ccc(Cl)cc2)C1=O)c1ccc2ccccc2c1 (stereo not drawn),x,-5,x,x,9,x,x,x,x
O=C(CN1CCOCCOCCOCCOCC1)Nc1ccccc1,-17,-23,-15,-15,-10,96*,20,8,-32
COC(=O)C1=C(C)N(Cc2ccccc2C(F)(F)F)C(=NCc2ccccc2C(F)(F)F)NC1c1cccc(F)c1 (stereo not drawn),x,8,x,x,-16,x,x,x,x
CC1CCN(C(=O)c2[nH]cnc2C(=O)N(C)CCO)CC1,x,-6,x,x,-5,x,x,x,x
O=C(CCCOc1ccc(Cl)cc1Cl)N/N=C/c1ccc(Cl)cc1,-12,-3,-20,14,-40,-2,x,x,x
CN(Cc1ccco1)C(=O)CN1C(=O)C2(OCCCO2)c2ccccc21,x,19,x,x,10,x,x,x,x
Nc1nc(F)nc2c1ncn2[C@@H]1O[C@H](COP(=O)(O)O)[C@@H](O)[C@@H]1O,x,-16,x,x,29,x,x,x,x
COc1ccc(C=NNc2nc3ccccc3s2)cc1,-106,-39,-108,-97,-39,-101,x,x,x
O=C(Nc1cccc(S(=O)(=O)NC2=NCCC2)c1)c1ccccc1,5,23,12,13,-4,2,x,x,x
COC(=O)c1cc(S(=O)(=O)N2CCC(c3cc(OC)ccc3OC)C2)c[nH]1 (stereo not drawn),26,15,6,11,31,52,45,28*,5
C=CC[C@]12C[C@@]3(O[C@H](C4CCCCC4)N=C3C[C@H](c3ccc(OC)cc3)[C@H]1C)N(Cc1ccncc1)C2=O,x,-1,x,x,26,x,x,x,x
O=C(Cc1c[nH]c2ccccc12)Nc1ccc(Nc2cccnc2)cc1,x,14,x,x,13,x,x,x,x
O=C(Cc1nnc(NC(=O)c2ccccc2)s1)N/N=C\c1ccc(O)c(O)c1,-3,18,7,4,-22,5,x,x,x
Cc1nc(N)nc(Nc2ccc(C#N)cc2)c1Br,13,11,-1,-12,-29,56*,32,20,-2
CN1CCCCC(NC(=O)C2CCCCC2)C1=O (stereo not drawn),x,-11,x,x,-20,x,x,x,x
COc1ccc(NC(=O)c2ccc(CNc3c(NC4CCCCC4)c(=O)c3=O)cc2)cc1OC,-3,-9,3,11,-25,59*!,10,-6,-4
CN(CC(=O)Nc1ccncc1)S(=O)(=O)c1ccc(Br)cc1,2,9,13,2,12,2,x,x,x

# From PubChem BioAssay
